PubChem BioAssay (Tox21)
“And” between values parts separate entries of the source, which are not always exact repeats. Equal entries are not always repeated. Records with an inconclusive call do not appear. The source made the active and inactive calls. Unless noted, the call rests on the fitted dose curve; in most records, active means well fitted curve in the direction sought with a large enough effect in the repeat runs; inconclusive means weak or mixed curves; inactive means no such curve, though single readings can be large; an effect the other way counts as inactive or inconclusive.

Tests used:
[1] = qHTS assay to test for compound auto fluorescence at 535 nm (green) in HEK293 cells (AID 720680)
[2] = qHTS assay to test for compound auto fluorescence at 460 nm (blue) in HEK293 cell free culture (AID 720681)
In short: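 Compounds were added to cell-free DMEM with 10% FBS and fluorescence read directly. The blue channel used 405 nm excitation and 460 nm emission, with triamterene as the reference fluorophore.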

[3] = qHTS assay to test for compound auto fluorescence at 535 nm (green) in HEK293 cell free culture (AID 720682)
In short: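 Measurement is a direct plate read of green fluorescence (485 nm in, 535 nm out) after compound addition to serum-supplemented DMEM lacking cells, with fluorescein used to express intensities.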

[4] = qHTS assay to test for compound auto fluorescence at 590 nm (red) in HEK293 cell free culture (AID 720683)
In short: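 Cell-free wells of DMEM with 10% FBS received compound, and intrinsic fluorescence was read at excitation/emission 540/590 nm. Values expressed as equivalence to Rose Bengal sodium.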

[5] = qHTS assay to test for compound auto fluorescence at 590 nm (red) in HepG2 cell free culture (AID 720684)
In short: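 Auto fluorescence equivalency versus Rose Bengal sodium, red channel Ex/Em 540/590 nm; compounds in cell-free MEM/10% FBS; DMSO vehicle control.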

[6] = qHTS assay to test for compound auto fluorescence at 460 nm (blue) in HepG2 cell free culture (AID 720685)
In short: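 Cell-free plates of MEM plus 10% FBS received 23 nL compound or DMSO vehicle; blue-channel (405/460 nm) intensity scored against triamterene as reference fluorophore.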

[7] = qHTS assay to test for compound auto fluorescence at 535 nm (green) in HepG2 cell free culture (AID 720686)
[8] = qHTS assay to test for compound auto fluorescence at 460 nm (blue) in HepG2 cells (AID 720687)
In short: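 HepG2 cells in MEM with 10% FBS, attached overnight at 37 C, were exposed to compound or DMSO for 1 hr at 37 C, 5% CO2. Blue fluorescence was read at 405/460 nm, with triamterene as reference fluorophore.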

[9] = target: Glucocorticoid receptor (Homo sapiens) (UniProt P04150); experiment: qHTS assay to identify small molecule agonists of the glucocorticoid receptor (GR) signaling pathway (AID 720691; active means well fitted activation curve with a large enough effect in the signal ratio in the repeat runs, not every such curve was filed as active; the % refers to the signal ratio)
In short: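 Agonist-mode qHTS in HeLa cells stably expressing a glucocorticoid-response-element beta-lactamase reporter. Fluorescence intensity read with FRET substrate (2 h, room temperature) after 18 h compound treatment at 37 C.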

[10] = qHTS assay to identify small molecule antagonists of the glucocorticoid receptor (GR) signaling pathway - cell viability counter screen (AID 720693); further: nearly all actives have a fitted effect of over 55% in size
[11] = qHTS assay to identify small molecule antagonists of the androgen receptor (AR) signaling pathway - cell viability counter screen (AID 743033; further: nearly all actives have a fitted effect of over 45% in size)
[12] = qHTS assay to identify small molecule antagonists of the androgen receptor (AR) signaling pathway using the MDA cell line - cell viability counter screen (AID 743041; further: nearly all actives have a fitted effect of over 45% in size)
In short: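 Compound exposure lasted 16 h at 37C in MDA-kb2 AR-luc cells stimulated with R1881. Protease-based CellTiter-Fluor reagent was applied for the final 30 min and fluorescence measured.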

[13] = qHTS assay for identifying genotoxic compounds that show differential cytotoxicity against isogenic chicken DT40 cell lines with known DNA damage response pathways - wild type cell line (AID 743012); further: nearly all actives have a fitted effect of over 60% in size; further: potency means the concentration at half of the fitted maximal effect
In short: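 Viability by ATP luminescence (CellTiter-Glo, 30 min RT) after 40 h compound treatment at 37 C/5% CO2, using 300 parental DNA repair-proficient DT40 cells per well.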

[14] = qHTS assay for identifying genotoxic compounds that show differential cytotoxicity against isogenic chicken DT40 cell lines with known DNA damage response pathways - Rad54/Ku70 mutant cell line (AID 743015); further: nearly all actives have a fitted effect of over 60% in size; further: potency means the concentration at half of the fitted maximal effect
[15] = target: Androgen receptor (Homo sapiens) (UniProt P10275); experiment: qHTS assay to identify small molecule antagonists of the androgen receptor (AR) signaling pathway (AID 743035; active means well fitted inhibition curve with a large enough effect in the signal ratio in the repeat runs, not every such curve was filed as active; the % refers to the signal ratio)
In short: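 Antagonist mode: AR-bla HEK293 cells co-treated with test compounds and agonist R1881 for 16 h at 37C, 5% CO2. Beta-lactamase activity read as FRET fluorescence after 2 h room-temperature substrate loading.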

[16] = target: Androgen receptor (Homo sapiens) (UniProt P10275); experiment: qHTS assay to identify small molecule agonists of the androgen receptor (AR) signaling pathway (AID 743036; active means well fitted activation curve with a large enough effect in the signal ratio in the repeat runs, with a control signal flat, not every such curve was filed as active; the % refers to the signal ratio)
In short: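 Beta-lactamase under UAS control, stably integrated in HEK293 GripTite cells, reports receptor activation. After 16 h compound treatment, cells received FRET substrate for 2 h at room temperature before fluorescence reading.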

[17] = target: Androgen receptor (Homo sapiens) (UniProt P10275); experiment: qHTS assay to identify small molecule agonists of the androgen receptor (AR) signaling pathway using the MDA cell line (AID 743040; further: nearly all actives have a fitted effect of over 20% in size)
In short: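 Testing was done with the MDA-kb2 AR-luc line, a human breast carcinoma stably transfected with MMTV-luciferase containing AR and GR response elements. Cells were exposed 16 h at 37C before ONE-Glo luminescence detection.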

[18] = target: Androgen receptor (Homo sapiens) (UniProt P10275); experiment: qHTS assay to identify small molecule antagonists of the androgen receptor (AR) signaling pathway using the MDA cell line (AID 743042; further: nearly all actives have a fitted effect of over 55% in size)
In short: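 MDA-kb2 breast carcinoma cells carrying MMTV-luciferase (AR/GR responsive) were co-treated with compounds and the agonist R1881 for 16 h at 37C. Inhibition read as ONE-Glo luminescence; CellTiter-Fluor fluorescence measured in parallel for cytotoxicity.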

[19] = target: Glucocorticoid receptor (Homo sapiens) (UniProt P04150); experiment: qHTS assay to identify small molecule antagonists of the glucocorticoid receptor (GR) signaling pathway (AID 720692; active means well fitted inhibition curve with a large enough effect in the signal ratio in the repeat runs, not every such curve was filed as active; the % refers to the signal ratio)
In short: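 Inhibition of dexamethasone-driven (5 nM final) beta-lactamase expression was measured in GRE-reporter HeLa cells over 18 h at 37C. Fluorescence was read after 2 h with the B/G FRET substrate at room temperature.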

[20] = qHTS assay for identifying genotoxic compounds that show differential cytotoxicity against isogenic chicken DT40 cell lines with known DNA damage response pathways - Rev3 mutant cell line (AID 743014); further: nearly all actives have a fitted effect of over 55% in size; further: potency means the concentration at half of the fitted maximal effect

Measured: Potency

Sequence of Glucocorticoid receptor (Homo sapiens) (P04150 whole entry, looked up): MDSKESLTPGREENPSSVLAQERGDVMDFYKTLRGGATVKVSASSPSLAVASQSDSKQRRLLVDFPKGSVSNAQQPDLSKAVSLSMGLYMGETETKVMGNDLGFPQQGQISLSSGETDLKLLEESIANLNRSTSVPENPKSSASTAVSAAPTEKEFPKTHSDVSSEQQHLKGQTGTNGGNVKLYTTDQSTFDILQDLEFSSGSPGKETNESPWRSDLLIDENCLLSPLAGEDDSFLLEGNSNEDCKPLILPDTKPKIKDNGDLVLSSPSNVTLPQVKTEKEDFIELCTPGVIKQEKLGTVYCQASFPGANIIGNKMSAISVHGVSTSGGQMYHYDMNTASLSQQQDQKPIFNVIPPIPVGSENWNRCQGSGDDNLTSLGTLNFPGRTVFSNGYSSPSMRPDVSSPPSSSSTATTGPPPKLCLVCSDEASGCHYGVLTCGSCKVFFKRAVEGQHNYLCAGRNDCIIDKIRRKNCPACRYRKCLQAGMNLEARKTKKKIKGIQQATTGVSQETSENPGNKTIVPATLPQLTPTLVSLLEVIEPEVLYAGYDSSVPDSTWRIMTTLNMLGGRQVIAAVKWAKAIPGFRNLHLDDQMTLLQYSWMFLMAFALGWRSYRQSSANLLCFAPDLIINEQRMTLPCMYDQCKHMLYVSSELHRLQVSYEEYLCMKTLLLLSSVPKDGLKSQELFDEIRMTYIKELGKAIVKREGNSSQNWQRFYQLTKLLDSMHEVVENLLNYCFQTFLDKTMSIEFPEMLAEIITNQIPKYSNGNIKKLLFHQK
Sequence of Androgen receptor (Homo sapiens) (P10275 whole entry, looked up): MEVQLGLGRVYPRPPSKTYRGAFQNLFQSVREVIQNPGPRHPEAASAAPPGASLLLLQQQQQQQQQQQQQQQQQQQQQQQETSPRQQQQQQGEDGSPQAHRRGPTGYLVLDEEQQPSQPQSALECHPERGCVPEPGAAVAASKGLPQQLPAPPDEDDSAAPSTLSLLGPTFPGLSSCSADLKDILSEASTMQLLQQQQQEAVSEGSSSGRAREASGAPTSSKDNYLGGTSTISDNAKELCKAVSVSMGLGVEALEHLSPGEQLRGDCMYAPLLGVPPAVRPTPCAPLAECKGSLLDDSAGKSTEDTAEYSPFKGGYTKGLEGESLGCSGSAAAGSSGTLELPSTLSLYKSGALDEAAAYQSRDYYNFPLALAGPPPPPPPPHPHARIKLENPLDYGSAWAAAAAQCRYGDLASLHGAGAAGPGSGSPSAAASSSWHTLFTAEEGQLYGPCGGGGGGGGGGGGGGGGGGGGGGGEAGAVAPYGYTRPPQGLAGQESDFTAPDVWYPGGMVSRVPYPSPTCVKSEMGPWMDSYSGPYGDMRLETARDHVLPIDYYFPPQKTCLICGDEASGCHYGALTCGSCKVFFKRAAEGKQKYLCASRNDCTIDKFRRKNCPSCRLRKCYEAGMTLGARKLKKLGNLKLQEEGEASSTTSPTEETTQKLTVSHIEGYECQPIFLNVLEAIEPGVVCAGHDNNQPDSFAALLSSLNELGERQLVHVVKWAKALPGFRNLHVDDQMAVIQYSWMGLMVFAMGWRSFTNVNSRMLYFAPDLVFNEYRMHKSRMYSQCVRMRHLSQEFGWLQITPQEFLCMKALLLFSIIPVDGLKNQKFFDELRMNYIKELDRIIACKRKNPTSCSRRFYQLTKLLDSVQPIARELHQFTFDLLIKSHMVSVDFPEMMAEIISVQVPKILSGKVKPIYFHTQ

CCOc1ccc(NC(=O)CC(C)=O)cc1
not listed: [13] | [14] | [15] | [16] | [17] | [18] | [19] | [20]
inactive: all other assays above

CCCCCCCC/C=C\CCCCCCCC(N)=O
not listed: [9] | [19] | [20]
inactive: all other assays above

NCCCOCCOCCOCCCN
active: [13] 5.45 µM | [14] 7.7 µM
not listed: [9] | [12] | [15] | [16] | [17] | [18] | [20]
inactive: all other assays above

CCOC(=O)C1=C(C)NC(C)=C(C(=O)OC)C1c1cccc([N+](=O)[O-])c1 (stereo not given)
active: [13] 26.6 µM | [14] 26.6 µM
not listed: [9] | [15] | [16] | [17] | [18] | [19] | [20]
inactive: all other assays above

CC(C)CCCC(C)CCO (stereo not given)
not listed: [9] | [11] | [13] | [14] | [20]
inactive: all other assays above

CCCCCCCCCCCCCCC1CO1 (stereo not given)
not listed: [10] | [15] | [16] | [17] | [18] | [19]
inactive: all other assays above

CCC(=O)OC(C)(C)C1CC=C(C)CC1 (stereo not given)
inactive: [1] | [2] | [3] | [4] | [5] | [6] | [7] | [8] | [11] | [12]

O=S(=O)(O)c1ccc(O)c2ncccc12
not listed: [9] | [10] | [13] | [15] | [16] | [17] | [18] | [19]
inactive: all other assays above

Cc1ccc(C(=O)C(C)CN2CCCCC2)cc1 (stereo not given)
active: [13] 23.7 µM and 26.6 µM | [20] 29.8 µM | [14] 26.6 µM
not listed: [9] | [15] | [16] | [17] | [18] | [19]
inactive: all other assays above

Cc1nc2ccccc2n1Cc1ccc(Cl)cc1
active: [13] 2.11 µM | [20] 5.31 µM | [14] 4.22 µM
inactive: [1] | [2] | [3] | [4] | [5] | [6] | [7] | [8] | [9]

c1ccc(-c2nc[nH]c2-c2ccccc2)cc1
inactive: [1] | [2] | [3] | [4] | [5] | [6] | [7] | [8] | [10] | [11] | [12]

CCCCCCCCCCCCC(=O)O
not listed: [10] | [15] | [16] | [17] | [18] | [19]
inactive: all other assays above

CCCCCCCCC(CO)CCCCCC (stereo not given)
not listed: [9] | [10] | [15] | [16] | [17] | [18] | [19]
inactive: all other assays above

COc1ccccc1OC(=O)Oc1ccccc1OC
not listed: [9] | [15] | [19]
inactive: all other assays above

CC(C)c1ccccc1C(C)C
not listed: [10] | [14] | [15] | [16] | [17] | [18] | [19]
inactive: all other assays above

CCc1nn(C2CCCCC2)c2cc(C3(C#N)CCC(C(=O)O)CC3)ccc12 (stereo not given)
inactive: [1] | [2] | [3] | [4] | [5] | [6] | [7] | [8] | [9] | [12]
active: [14] 61.1 µM

C#CCOC(=O)[C@@H](C)Oc1ccc(Oc2ncc(Cl)cc2F)cc1
not listed: [10] | [13] | [14] | [15] | [16] | [17] | [18] | [19]
inactive: all other assays above

Nc1nc(N)c(-c2ccccc2)s1
not listed: [9] | [10] | [15] | [16] | [17] | [18] | [20]
inactive: all other assays above

CCCCC(CC)COCCCN (stereo not given)
inactive: [1] | [2] | [3] | [4] | [5] | [6] | [7] | [8] | [9] | [12]
active: [20] 60.4 µM

CC(C)CCCCCCOC(=O)c1ccc(C(=O)OCCCCCCC(C)C)c(C(=O)OCCCCCCC(C)C)c1
not listed: [9] | [15] | [16] | [17] | [18] | [19] | [20]
inactive: all other assays above
